Test results reported in paper PMC7862700, “An all-to-all approach to the identification of sequence-specific readers for epigenetic DNA modifications on cytosine”.

Tests used:
Test in all cases: DAPPL (digital affinity profiling via proximity ligation, sequencing); 10 mM Tris-HCl pH 7.5, 50 mM NaCl, 1 mM DTT, 4% glycerol, room temperature, 30 min; GST-TFs on glutathione beads, 16-mer random dsDNA library, 0.1% formaldehyde crosslink after washing; high values mean tight binding
Settings in all cases: protein: recombinant; tags: N-terminal GST; dsDNA, one strand shown
[1] = target: T1, FLI1 (Homo sapiens, UniProt Q01543 1-452)
T1 sequence: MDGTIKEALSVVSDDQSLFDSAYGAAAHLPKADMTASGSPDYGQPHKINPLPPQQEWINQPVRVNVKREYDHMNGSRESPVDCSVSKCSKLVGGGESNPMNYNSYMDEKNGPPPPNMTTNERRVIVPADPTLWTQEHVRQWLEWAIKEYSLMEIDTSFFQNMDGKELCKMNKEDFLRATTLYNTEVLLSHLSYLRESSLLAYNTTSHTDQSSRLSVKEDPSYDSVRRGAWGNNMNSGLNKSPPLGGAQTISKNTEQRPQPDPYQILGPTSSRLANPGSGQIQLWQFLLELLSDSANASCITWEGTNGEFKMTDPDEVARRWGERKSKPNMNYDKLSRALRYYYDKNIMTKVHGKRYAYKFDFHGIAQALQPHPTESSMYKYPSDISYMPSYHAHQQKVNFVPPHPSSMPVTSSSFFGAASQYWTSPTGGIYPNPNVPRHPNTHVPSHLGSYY
Summary of the method: (§1)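 Binding signal is given per hexamer as its read frequency for a factor divided by its frequency in the tag-only sample. GST-fused human transcription factors were expressed in yeast, captured on glutathione beads, barcoded with DNA and pooled with that sample, then incubated with 200 nmole of a 16-mer random double-stranded DNA library in Tris/NaCl/DTT/glycerol buffer for 30 min at room temperature. The pools were then washed, crosslinked, proximity-ligated, amplified by PCR and sequenced on an Illumina NextSeq500.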

[2] = target: T2, ELK1 (Homo sapiens, UniProt P19419 1-428)
T2 sequence: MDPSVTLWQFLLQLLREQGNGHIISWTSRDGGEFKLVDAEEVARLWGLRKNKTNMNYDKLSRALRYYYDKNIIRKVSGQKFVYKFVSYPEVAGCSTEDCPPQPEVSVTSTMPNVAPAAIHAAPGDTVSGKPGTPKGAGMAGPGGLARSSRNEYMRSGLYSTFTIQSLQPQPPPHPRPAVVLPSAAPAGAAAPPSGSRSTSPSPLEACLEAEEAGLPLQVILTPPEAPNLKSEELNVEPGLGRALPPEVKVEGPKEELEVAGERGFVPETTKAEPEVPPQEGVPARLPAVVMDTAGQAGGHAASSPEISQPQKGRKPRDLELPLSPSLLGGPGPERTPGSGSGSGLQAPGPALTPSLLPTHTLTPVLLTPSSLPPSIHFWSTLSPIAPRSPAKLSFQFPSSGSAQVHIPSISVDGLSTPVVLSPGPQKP
Summary of the method: as §1

[3] = target: T3, GABPA (Homo sapiens, UniProt Q06546 1-454)
T3 sequence: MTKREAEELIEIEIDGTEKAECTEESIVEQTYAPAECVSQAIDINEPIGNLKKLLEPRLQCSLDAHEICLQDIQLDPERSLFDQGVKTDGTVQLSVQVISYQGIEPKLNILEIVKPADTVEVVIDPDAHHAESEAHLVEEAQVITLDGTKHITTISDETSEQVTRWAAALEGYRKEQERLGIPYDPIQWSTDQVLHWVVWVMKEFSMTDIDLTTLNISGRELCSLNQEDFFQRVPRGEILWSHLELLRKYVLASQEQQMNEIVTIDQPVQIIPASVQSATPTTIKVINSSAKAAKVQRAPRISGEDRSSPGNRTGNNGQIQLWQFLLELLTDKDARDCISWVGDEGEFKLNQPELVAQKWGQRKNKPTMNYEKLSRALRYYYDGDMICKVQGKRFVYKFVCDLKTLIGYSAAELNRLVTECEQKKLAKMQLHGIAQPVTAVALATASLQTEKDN
Summary of the method: as §1

[4] = target: T4, ERG (Homo sapiens, UniProt P11308 1-479)
T4 sequence: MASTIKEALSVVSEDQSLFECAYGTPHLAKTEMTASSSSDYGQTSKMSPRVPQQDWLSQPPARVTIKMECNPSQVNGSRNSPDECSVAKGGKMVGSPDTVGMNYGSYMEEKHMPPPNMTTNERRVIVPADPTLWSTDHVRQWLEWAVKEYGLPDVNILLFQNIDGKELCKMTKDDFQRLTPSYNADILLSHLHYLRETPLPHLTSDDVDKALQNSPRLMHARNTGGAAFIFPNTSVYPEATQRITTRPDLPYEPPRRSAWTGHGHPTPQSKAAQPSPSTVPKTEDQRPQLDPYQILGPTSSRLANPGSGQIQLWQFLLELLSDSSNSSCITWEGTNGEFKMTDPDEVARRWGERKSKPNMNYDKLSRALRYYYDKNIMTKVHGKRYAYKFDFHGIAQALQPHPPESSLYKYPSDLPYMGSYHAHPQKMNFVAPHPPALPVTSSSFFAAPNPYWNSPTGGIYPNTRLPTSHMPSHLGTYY
Summary of the method: as §1

[5] = target: ELF1 (Homo sapiens, UniProt P32519 1-619)
Summary of the method: as §1

[6] = target: T5, EHF (Homo sapiens, UniProt Q9NZC4 1-300)
T5 sequence: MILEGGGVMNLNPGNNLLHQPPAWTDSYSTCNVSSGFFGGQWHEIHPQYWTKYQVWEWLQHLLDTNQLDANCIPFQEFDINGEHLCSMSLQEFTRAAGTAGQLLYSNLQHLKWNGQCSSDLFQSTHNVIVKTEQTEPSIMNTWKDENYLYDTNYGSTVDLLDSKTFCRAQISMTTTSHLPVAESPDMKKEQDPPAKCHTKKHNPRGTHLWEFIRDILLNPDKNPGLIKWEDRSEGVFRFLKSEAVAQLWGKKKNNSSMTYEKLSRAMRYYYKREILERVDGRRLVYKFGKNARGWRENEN
Summary of the method: as §1

[7] = target: SPI1 (Homo sapiens, UniProt P17947 1-270)
Summary of the method: as §1

[8] = target: SPIB (Homo sapiens, UniProt Q01892 1-262)
Summary of the method: as §1

[9] = target: T6, ELK3 (Homo sapiens, UniProt P41970 1-407)
T6 sequence: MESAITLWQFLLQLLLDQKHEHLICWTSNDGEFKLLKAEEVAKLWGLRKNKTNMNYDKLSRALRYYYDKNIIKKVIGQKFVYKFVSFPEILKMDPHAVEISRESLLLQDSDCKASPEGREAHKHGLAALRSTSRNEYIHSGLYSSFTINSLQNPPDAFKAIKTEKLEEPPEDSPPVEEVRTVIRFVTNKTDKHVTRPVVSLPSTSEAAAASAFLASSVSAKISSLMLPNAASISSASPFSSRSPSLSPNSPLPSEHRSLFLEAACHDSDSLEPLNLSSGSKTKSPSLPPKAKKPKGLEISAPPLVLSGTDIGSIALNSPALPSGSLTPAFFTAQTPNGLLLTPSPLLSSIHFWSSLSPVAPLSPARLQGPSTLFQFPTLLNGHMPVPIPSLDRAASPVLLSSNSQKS
Summary of the method: as §1

[10] = target: T7, FEV (Homo sapiens, UniProt Q99581 1-238)
T7 sequence: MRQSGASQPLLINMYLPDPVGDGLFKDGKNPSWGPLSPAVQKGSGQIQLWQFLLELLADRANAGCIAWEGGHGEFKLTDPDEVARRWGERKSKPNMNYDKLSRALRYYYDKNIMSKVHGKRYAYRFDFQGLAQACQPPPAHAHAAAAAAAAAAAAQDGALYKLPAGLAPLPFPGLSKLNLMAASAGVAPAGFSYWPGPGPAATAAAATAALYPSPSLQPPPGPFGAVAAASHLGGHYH
Summary of the method: as §1

[11] = target: ETV5 (Homo sapiens, UniProt P41161 1-510)
Summary of the method: as §1

[12] = target: T8, SPIC (Homo sapiens, UniProt Q8N5J4 1-248)
T8 sequence: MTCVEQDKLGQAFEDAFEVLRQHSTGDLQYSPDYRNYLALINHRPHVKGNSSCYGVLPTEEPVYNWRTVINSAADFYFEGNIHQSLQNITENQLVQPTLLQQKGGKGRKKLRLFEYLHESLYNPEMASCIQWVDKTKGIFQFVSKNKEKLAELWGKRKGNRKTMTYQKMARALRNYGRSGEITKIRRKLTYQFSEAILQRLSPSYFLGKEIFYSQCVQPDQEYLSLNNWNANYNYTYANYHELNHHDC
Summary of the method: as §1

[13] = target: ELF4 (Homo sapiens, UniProt Q99607 1-663)
Summary of the method: as §1

[14] = target: T9, ELK4 (Homo sapiens, UniProt P28324-2 1-405)
T9 sequence: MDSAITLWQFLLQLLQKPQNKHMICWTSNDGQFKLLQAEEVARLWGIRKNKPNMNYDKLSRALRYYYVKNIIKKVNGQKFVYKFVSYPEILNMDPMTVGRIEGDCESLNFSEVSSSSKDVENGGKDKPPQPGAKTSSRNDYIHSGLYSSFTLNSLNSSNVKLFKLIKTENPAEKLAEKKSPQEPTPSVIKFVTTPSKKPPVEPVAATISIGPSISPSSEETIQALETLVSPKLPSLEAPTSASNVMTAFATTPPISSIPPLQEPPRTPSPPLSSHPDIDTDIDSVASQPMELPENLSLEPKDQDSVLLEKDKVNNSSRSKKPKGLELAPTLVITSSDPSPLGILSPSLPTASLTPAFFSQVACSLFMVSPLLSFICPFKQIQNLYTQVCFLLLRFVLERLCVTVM
Summary of the method: as §1

[15] = target: T10, ETV2 (Homo sapiens, UniProt O00321 1-342)
T10 sequence: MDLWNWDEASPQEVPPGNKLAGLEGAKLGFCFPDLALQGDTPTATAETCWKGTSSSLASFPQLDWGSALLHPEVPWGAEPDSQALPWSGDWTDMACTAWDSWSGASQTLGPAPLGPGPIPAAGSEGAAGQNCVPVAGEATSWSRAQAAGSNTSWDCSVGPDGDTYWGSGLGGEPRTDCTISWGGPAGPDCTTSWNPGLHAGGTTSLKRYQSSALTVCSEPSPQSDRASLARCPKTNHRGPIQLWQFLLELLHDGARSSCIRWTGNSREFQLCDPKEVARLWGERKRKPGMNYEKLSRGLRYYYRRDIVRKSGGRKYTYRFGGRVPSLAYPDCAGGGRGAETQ
Summary of the method: as §1

[16] = target: T11, ELF3 (Homo sapiens, UniProt P78545 1-371)
T11 sequence: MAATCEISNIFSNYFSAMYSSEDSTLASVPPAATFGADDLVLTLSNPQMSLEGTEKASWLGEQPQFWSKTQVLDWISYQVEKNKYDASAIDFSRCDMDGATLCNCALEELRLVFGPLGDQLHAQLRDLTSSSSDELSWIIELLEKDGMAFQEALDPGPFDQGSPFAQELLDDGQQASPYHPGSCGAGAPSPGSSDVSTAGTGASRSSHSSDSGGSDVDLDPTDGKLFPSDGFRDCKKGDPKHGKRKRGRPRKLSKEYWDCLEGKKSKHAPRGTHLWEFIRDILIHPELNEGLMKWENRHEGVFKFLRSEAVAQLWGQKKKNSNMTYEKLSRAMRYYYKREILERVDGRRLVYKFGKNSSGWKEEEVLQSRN
Summary of the method: as §1

[17] = target: ETV1 (Homo sapiens, UniProt P50549 1-477)
Summary of the method: as §1

SPIB, sequence (Q01892 whole entry): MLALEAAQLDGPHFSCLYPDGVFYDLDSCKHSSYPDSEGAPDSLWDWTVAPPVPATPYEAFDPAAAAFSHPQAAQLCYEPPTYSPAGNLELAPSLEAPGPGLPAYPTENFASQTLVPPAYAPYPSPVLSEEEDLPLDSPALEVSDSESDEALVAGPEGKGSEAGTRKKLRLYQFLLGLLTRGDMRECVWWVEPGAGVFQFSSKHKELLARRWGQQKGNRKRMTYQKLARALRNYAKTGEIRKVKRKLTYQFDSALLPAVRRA
ETV1, sequence (P50549 whole entry): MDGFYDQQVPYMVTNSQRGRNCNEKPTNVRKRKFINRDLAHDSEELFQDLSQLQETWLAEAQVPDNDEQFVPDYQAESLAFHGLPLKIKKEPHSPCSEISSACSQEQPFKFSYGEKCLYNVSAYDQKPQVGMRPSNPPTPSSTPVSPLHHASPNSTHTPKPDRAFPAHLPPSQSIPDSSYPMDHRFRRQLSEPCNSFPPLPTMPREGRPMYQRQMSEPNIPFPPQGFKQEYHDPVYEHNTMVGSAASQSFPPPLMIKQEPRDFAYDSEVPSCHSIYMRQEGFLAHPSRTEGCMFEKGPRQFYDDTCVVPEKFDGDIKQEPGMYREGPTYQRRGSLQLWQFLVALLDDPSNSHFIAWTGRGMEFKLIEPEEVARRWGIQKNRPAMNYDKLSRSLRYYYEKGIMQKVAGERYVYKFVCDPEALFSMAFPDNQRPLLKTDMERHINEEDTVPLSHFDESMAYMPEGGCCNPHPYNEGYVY
ELF1, sequence (P32519 whole entry): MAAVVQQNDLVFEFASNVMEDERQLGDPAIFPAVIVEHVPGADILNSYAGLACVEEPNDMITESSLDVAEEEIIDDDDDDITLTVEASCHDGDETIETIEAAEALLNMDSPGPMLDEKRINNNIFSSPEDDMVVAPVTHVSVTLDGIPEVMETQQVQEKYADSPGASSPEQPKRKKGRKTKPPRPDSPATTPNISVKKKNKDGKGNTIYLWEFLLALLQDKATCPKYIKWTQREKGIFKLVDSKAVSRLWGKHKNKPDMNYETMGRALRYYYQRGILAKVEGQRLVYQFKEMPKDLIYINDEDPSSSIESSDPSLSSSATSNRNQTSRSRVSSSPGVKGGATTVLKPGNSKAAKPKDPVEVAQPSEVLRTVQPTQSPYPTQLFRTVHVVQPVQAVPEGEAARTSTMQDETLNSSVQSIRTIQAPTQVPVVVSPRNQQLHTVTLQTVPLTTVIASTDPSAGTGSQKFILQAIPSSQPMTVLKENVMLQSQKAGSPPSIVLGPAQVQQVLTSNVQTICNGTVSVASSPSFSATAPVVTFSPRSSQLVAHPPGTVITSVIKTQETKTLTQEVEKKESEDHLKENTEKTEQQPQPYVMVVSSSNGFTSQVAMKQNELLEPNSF
ELF4, sequence (Q99607 whole entry): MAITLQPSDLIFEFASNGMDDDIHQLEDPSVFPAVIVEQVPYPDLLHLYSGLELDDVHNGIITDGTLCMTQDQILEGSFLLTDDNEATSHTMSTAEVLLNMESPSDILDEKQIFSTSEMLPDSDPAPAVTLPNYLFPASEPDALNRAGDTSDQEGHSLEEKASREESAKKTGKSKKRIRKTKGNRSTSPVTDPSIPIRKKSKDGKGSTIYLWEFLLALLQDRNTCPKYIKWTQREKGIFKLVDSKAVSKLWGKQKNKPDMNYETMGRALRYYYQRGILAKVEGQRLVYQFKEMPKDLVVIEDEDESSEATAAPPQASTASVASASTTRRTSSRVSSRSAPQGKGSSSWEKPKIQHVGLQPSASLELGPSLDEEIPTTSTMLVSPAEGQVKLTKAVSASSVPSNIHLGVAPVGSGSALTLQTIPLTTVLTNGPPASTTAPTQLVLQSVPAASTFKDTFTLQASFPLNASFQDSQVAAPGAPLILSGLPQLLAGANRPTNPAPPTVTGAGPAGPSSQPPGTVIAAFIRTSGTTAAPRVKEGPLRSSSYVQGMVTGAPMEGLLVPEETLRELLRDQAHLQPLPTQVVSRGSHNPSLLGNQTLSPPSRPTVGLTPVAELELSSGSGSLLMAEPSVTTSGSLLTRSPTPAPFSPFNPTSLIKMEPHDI
ETV5, sequence (P41161 whole entry): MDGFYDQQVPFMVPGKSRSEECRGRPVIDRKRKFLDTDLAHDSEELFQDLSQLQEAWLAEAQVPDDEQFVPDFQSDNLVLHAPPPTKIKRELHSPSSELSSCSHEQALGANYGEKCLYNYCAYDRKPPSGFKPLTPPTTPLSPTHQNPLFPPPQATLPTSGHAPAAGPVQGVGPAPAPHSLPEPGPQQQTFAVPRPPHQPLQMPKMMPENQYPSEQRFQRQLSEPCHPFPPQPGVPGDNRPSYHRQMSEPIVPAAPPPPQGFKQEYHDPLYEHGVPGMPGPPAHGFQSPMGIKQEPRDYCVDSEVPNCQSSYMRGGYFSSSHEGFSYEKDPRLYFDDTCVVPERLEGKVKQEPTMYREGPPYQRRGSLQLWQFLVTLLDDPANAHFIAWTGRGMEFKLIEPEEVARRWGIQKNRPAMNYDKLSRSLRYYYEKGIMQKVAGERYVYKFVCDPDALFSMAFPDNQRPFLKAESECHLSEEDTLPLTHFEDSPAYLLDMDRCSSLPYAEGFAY

Sequence | binding signal [1] | binding signal [2] | binding signal [3] | binding signal [4] | binding signal [5] | binding signal [6] | binding signal [7] | binding signal [8] | binding signal [9] | binding signal [10] | binding signal [11] | binding signal [12] | binding signal [13] | binding signal [14] | binding signal [15] | binding signal [16] | binding signal [17]
GAAGTG | 1.46 fold enrichment (6-mer frequency, TF over GST control) | 1.7 fold enrichment (6-mer frequency, TF over GST control) | 1.49 fold enrichment (6-mer frequency, TF over GST control) | 1.87 fold enrichment (6-mer frequency, TF over GST control) | 1.52 fold enrichment (6-mer frequency, TF over GST control) | 1.71 fold enrichment (6-mer frequency, TF over GST control) | 2.8 fold enrichment (6-mer frequency, TF over GST control) | 1.61 fold enrichment (6-mer frequency, TF over GST control) | 1.75 fold enrichment (6-mer frequency, TF over GST control) | 1.88 fold enrichment (6-mer frequency, TF over GST control) | 1.73 fold enrichment (6-mer frequency, TF over GST control) | 2.01 fold enrichment (6-mer frequency, TF over GST control) | 1.6 fold enrichment (6-mer frequency, TF over GST control) | 1.32 fold enrichment (6-mer frequency, TF over GST control) | 1.65 fold enrichment (6-mer frequency, TF over GST control) | 1.65 fold enrichment (6-mer frequency, TF over GST control) | 1.86 fold enrichment (6-mer frequency, TF over GST control)
CACATC | 1.39 fold enrichment (6-mer frequency, TF over GST control) | 1.45 fold enrichment (6-mer frequency, TF over GST control) | 1.33 fold enrichment (6-mer frequency, TF over GST control) | 1.64 fold enrichment (6-mer frequency, TF over GST control) | 1.4 fold enrichment (6-mer frequency, TF over GST control) | 1.5 fold enrichment (6-mer frequency, TF over GST control) | 1.37 fold enrichment (6-mer frequency, TF over GST control) | 1.46 fold enrichment (6-mer frequency, TF over GST control) | 1.61 fold enrichment (6-mer frequency, TF over GST control) | 1.71 fold enrichment (6-mer frequency, TF over GST control) | 1.5 fold enrichment (6-mer frequency, TF over GST control) | 1.31 fold enrichment (6-mer frequency, TF over GST control) | 1.36 fold enrichment (6-mer frequency, TF over GST control) | 1.45 fold enrichment (6-mer frequency, TF over GST control) | 1.44 fold enrichment (6-mer frequency, TF over GST control) | 1.34 fold enrichment (6-mer frequency, TF over GST control) | 1.38 fold enrichment (6-mer frequency, TF over GST control)
CGTCAC | 1.24 fold enrichment (6-mer frequency, TF over GST control) | 1.27 fold enrichment (6-mer frequency, TF over GST control) | 1.18 fold enrichment (6-mer frequency, TF over GST control) | 1.31 fold enrichment (6-mer frequency, TF over GST control) | 1.24 fold enrichment (6-mer frequency, TF over GST control) | 1.2 fold enrichment (6-mer frequency, TF over GST control) | 1.28 fold enrichment (6-mer frequency, TF over GST control) | 1.18 fold enrichment (6-mer frequency, TF over GST control) | 1.09 fold enrichment (6-mer frequency, TF over GST control) | 1.26 fold enrichment (6-mer frequency, TF over GST control) | 1.24 fold enrichment (6-mer frequency, TF over GST control) | 1.18 fold enrichment (6-mer frequency, TF over GST control) | 1.31 fold enrichment (6-mer frequency, TF over GST control) | 1.24 fold enrichment (6-mer frequency, TF over GST control) | 1.12 fold enrichment (6-mer frequency, TF over GST control) | 1.21 fold enrichment (6-mer frequency, TF over GST control) | 1.2 fold enrichment (6-mer frequency, TF over GST control)
